IEC-6 tox-1: cytotoxicity in IEC-6 intestinal epithelial cells, primary screen, cytotoxicity control for KLF5 inhibitor project, cell-based, luminescence; inhibition, % at 5 µM; IEC-6 cytotoxicity, luminescence viability; 290,000 tested, 0.78% active
APP 5UTR inh: inhibitors of APP translation via 5'UTR reporter, primary screen, APP 5'UTR luciferase, SH-SY5Y cells. AID 1285, 2008. inhibition, % at 2 µM. SH-SY5Y APP 5'UTR-luciferase reporter, luminescence. 190,000 tested, 0.82% active;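 active = inhibition above a set limit, derived from the sample mean plus 3 SD, cut at about 45% in these data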
BaF3 parental: parental Ba/F3 cell viability inhibition, counter-screen for JAK2V617F inhibitor project, murine pro-B, CellTiter-Glo luminescence. CellTiter-Glo ATP luminescence. inhibition, % at 5.6 µM. 220,000 tested, 1.1% active. AID 1486, 2009;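 active = inhibition above a per-campaign cutoff, the mean inhibition of all tested compounds plus 3 SD, cut at about 27% in these data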
KLF5 inh: KLF5 expression inhibitors, primary screen, DLD-1 cells, luminescence | DLD-1 KLF5 promoter-luciferase reporter | inhibition, % at 5 µM | 290,000 tested, 0.23% active;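 active = inhibition above a per-plate limit of that plate's mean compound inhibition plus 3 SD, cut at about 60% in these data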;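 also: higher means less KLF5 promoter-driven luciferase light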
Ba/F3 V617F tox: reduced viability of JAK2V617F-dependent Ba/F3 cells, primary screen, JAK2V617F inhibitor project, cell-based, Ba/F3 EpoR-JAK2V617F, luminescence | ATP luminescence | inhibition, % at 5.6 µM | 220,000 tested, 1.1% active;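 active = inhibition above the campaign mean plus 3 SD over all tested compounds, cut at about 24% in these data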;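 also: cytokine-independent growth of Ba/F3 cells driven by EpoR plus mutant JAK2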
KLF5 inh confirm: KLF5 expression inhibitors, confirmation, DLD-1 cells, luminescence | shares compounds with KLF5 inh | DLD-1 KLF5 promoter firefly luciferase reporter | inhibition, % at 4 µM | 610 tested, 79% active | AID 1834, 2009;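 active = inhibition above a set limit taken from the earlier primary screen, cut at about 63% in these data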
IEC-6 tox-2: cytotoxicity in rat IEC-6 cells, cytotoxicity control for KLF5 inhibitor project, cell-based, luminescence, triplicate; shares compounds with KLF5 inh; AID 1905, 2009; IEC-6 rat intestinal cells, viability luminescence; inhibition, % at 4 µM; 610 tested, 56% active; in the data active = inhibition above about 23%;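 also: cells exposed to compounds for 48 hours before viability read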
IEC-6 tox confirm: cytotoxic compounds in IEC-6 epithelial cells, confirmation, cytotoxicity control, cell-based, luminescence | inhibition, % at 5 µM | 1,900 tested, 63% active | shares compounds with IEC-6 tox-1 | IEC-6 rat intestinal epithelial viability
Large screens that a line does not name were inactive (follow-up assays come after a bar, where shown). The list is not random: actives were taken first. Their share in the collection is about 1.8%. Rule as the data show it, unless noted: active = inhibition above about 22%; inactive = the rest.

Cn1c(-c2cccc3ccccc23)n[nH]c1=S	none
C(=N\Nc1nc2ccccc2[nH]1)/c1ccc2ncccc2c1	IEC-6 tox-1 95, BaF3 parental 96, KLF5 inh 62, Ba/F3 V617F tox 90 (no result: APP 5UTR inh) | KLF5 inh confirm inactive | IEC-6 tox-2 90 | IEC-6 tox confirm 85
COCCCNc1nnc(Cc2ccc(Cl)cc2)c(=O)[nH]1	IEC-6 tox-1 82, KLF5 inh 62 (no result: APP 5UTR inh, BaF3 parental, Ba/F3 V617F tox) | KLF5 inh confirm 80 | IEC-6 tox-2 38 | IEC-6 tox confirm 60
Cc1cc(C(=O)Cn2ncc(Cl)c(Cl)c2=O)c(C)n1CC(F)(F)F	IEC-6 tox-1 100.4, APP 5UTR inh 74.8, BaF3 parental 79.3, KLF5 inh 81.7, Ba/F3 V617F tox 43.5 | KLF5 inh confirm inactive | IEC-6 tox-2 inactive | IEC-6 tox confirm inactive
COc1ccccc1-c1nnc(NC(=O)Cc2ccccc2)o1	none (no result: APP 5UTR inh, BaF3 parental, Ba/F3 V617F tox)
CCN1/C(=C/c2sc(-c3ccccc3C)c[n+]2C)Sc2ccccc21	IEC-6 tox-1 34.5, BaF3 parental 80.4, KLF5 inh 63.1, Ba/F3 V617F tox 99.8 | KLF5 inh confirm inactive | IEC-6 tox-2 inactive | IEC-6 tox confirm 38.5
CSc1nc(N(C)NC(=O)c2ccc(Cl)cc2)c2ccccc2n1	IEC-6 tox-1 80.1, APP 5UTR inh 94.9, BaF3 parental 78.4, KLF5 inh 64.8, Ba/F3 V617F tox 79.9 | KLF5 inh confirm 75.3 | IEC-6 tox-2 63.7 | IEC-6 tox confirm 62.6
Cc1noc(C)c1S(=O)(=O)N1CCC(C(=O)NCCCN2CC(C)CC(C)C2)CC1 (stereo unspecified)	none
COc1ccc(CCNc2nnc(Sc3nnnn3-c3ccccc3)s2)cc1OC	IEC-6 tox-1 93, APP 5UTR inh 94, BaF3 parental 96, KLF5 inh 65, Ba/F3 V617F tox 93 | KLF5 inh confirm 80 | IEC-6 tox-2 70 | IEC-6 tox confirm 77
Cc1ccc(-c2nnc(SCC(=O)Nc3ccccc3F)o2)cc1	IEC-6 tox-1 28, KLF5 inh 100 | KLF5 inh confirm 66 | IEC-6 tox-2 inactive | IEC-6 tox confirm inactive
CCS(=O)(=O)c1ncc(Cl)c(C(=O)Nc2ccc(S(=O)(=O)N(C)c3ccccc3)cc2)n1	IEC-6 tox-1 101.0, KLF5 inh 85.0 (no result: APP 5UTR inh, BaF3 parental, Ba/F3 V617F tox) | KLF5 inh confirm inactive | IEC-6 tox-2 inactive | IEC-6 tox confirm 27.7
COc1ccc(C(=O)COC(=O)CCN2C(=O)C3C4C=CC(C5CC45)C3C2=O)cc1 (stereo unspecified)	none (no result: APP 5UTR inh, BaF3 parental, Ba/F3 V617F tox)
COc1ccc(/C=N\NC(=O)COc2ccc(Cl)cc2Cl)c(C(=O)O)c1OC	none
CCCCC(=O)NC(c1ccccc1OC)c1ccc2cccnc2c1O (stereo unspecified)	IEC-6 tox-1 24.0, BaF3 parental 38.1, KLF5 inh 75.7, Ba/F3 V617F tox 47.0 (no result: APP 5UTR inh) | KLF5 inh confirm 93.5 | IEC-6 tox-2 48.1 | IEC-6 tox confirm 57.5
O=C(COc1ccccc1Cl)N1CCCC1	none
COc1ccc(C)cc1NC(=O)c1ccc(NS(=O)(=O)c2cccs2)cc1	none (no result: APP 5UTR inh, BaF3 parental, Ba/F3 V617F tox)
Nn1cnnc1N/N=C/c1ccc(Cl)c([N+](=O)[O-])c1	IEC-6 tox-1 52 | IEC-6 tox confirm inactive
COc1cc2c(c(OC)c1OC)-c1ccc(OC)c(=O)cc1[C@@H](N(C)CC#CCO)CC2	IEC-6 tox-1 93, KLF5 inh 81 (no result: APP 5UTR inh, BaF3 parental, Ba/F3 V617F tox) | KLF5 inh confirm 92 | IEC-6 tox-2 75 | IEC-6 tox confirm 74
O=C1N=C(N2CCOCC2)S/C1=C/c1ccc(-c2ccc(F)cc2)o1	none
COc1cccc(C(=O)N/N=C(/CCC(=O)O)c2ccccc2)c1	none
CC(CC(=O)NNC(=O)c1cccc(Cl)c1)c1ccccc1 (stereo unspecified)	none (no result: APP 5UTR inh, BaF3 parental, Ba/F3 V617F tox)
Cc1ccc(NC(=O)n2ncc3c(C)cccc32)cc1F	KLF5 inh 83 (no result: APP 5UTR inh, BaF3 parental, Ba/F3 V617F tox) | KLF5 inh confirm 85 | IEC-6 tox-2 inactive
O=C(COc1ccccc1Br)N1CCN(c2ccccc2)CC1	none
C=C(C)COc1ccc(-c2n[nH]c(C)c2-c2ccc(OC)c(OC)c2)c(O)c1	IEC-6 tox-1 75.4, BaF3 parental 75.7, KLF5 inh 62.6, Ba/F3 V617F tox 78.0 (no result: APP 5UTR inh) | KLF5 inh confirm 69.5 | IEC-6 tox-2 27.9 | IEC-6 tox confirm 48.8
NCCc1c(-c2ccccc2)n(-c2ccccc2)c2ccccc12	none
OC1(c2ccc(Cl)cc2)CN(c2ccccc2)C2=[N+]1CCS2 (stereo unspecified)	none
COc1ccccc1OCc1ccc(C(=O)Nc2ccc(Cl)cn2)o1	none
COc1ccc(CC(=O)Nc2cccc(-c3cn4ccccc4n3)c2)cc1	none
N#CCn1cnc2c(oc3ccccc32)c1=O	none (no result: APP 5UTR inh, BaF3 parental, Ba/F3 V617F tox)
CCOc1ccccc1C(=O)N1CCN(c2cccc(Cl)c2)CC1	IEC-6 tox-1 91.8, APP 5UTR inh 94.5, BaF3 parental 85.1, KLF5 inh 84.6, Ba/F3 V617F tox 89.3 | KLF5 inh confirm 109.0 | IEC-6 tox-2 74.7 | IEC-6 tox confirm 66.5
Cc1cccnc1Nc1nc(-c2ccccn2)cs1	IEC-6 tox-1 83.8, APP 5UTR inh 92.6, BaF3 parental 76.6, Ba/F3 V617F tox 89.5 | IEC-6 tox confirm 88.5
O=C(Nc1ccc(F)cc1)c1nc2c(nnn2Cc2cccc3ccccc23)c(=O)[nH]1	none (no result: APP 5UTR inh)
Cc1cccc(CCNC(=O)C2CCN(S(=O)(=O)c3ccccc3)CC2)c1	none
COc1ccc(/C=N/NC(=O)COc2ccccc2-c2ccccc2)cc1	IEC-6 tox-1 78.6, APP 5UTR inh 96.5, BaF3 parental 75.9, KLF5 inh 64.7, Ba/F3 V617F tox 75.7 | KLF5 inh confirm 77.1 | IEC-6 tox-2 54.4 | IEC-6 tox confirm 55.7
Cc1ccccc1NC(=O)Cc1nc(COC(=O)c2cc([N+](=O)[O-])ccc2N)cs1	none (no result: APP 5UTR inh, BaF3 parental, Ba/F3 V617F tox)
N#CC(C#N)=C(Nc1ccc(F)cc1)SCc1cccc(Br)c1	IEC-6 tox-1 29.6, KLF5 inh 65.1 | KLF5 inh confirm 67.8 | IEC-6 tox-2 28.3 | IEC-6 tox confirm 40.8
Cc1nn(C)c(Cl)c1CN1CCCC(CO)(Cc2cccc(Cl)c2)C1 (stereo unspecified)	none
Cc1ccc2cc(NC(=O)c3ccccc3C)ccc2n1	none (no result: APP 5UTR inh, BaF3 parental, Ba/F3 V617F tox)
CCc1ccc(S(=O)(=O)/N=C2\C=C(Nc3cccc(C(=O)O)c3)C(=O)c3ccccc32)cc1	none (no result: APP 5UTR inh, BaF3 parental, Ba/F3 V617F tox)
OC(COCc1ccco1)CN1CCN(C(c2ccccc2)c2ccccc2)CC1 (stereo unspecified)	none
CCOc1ccc(/C=N/Nc2ccc(Cl)nn2)c(O)c1	IEC-6 tox-1 93.7, KLF5 inh 81.9 (no result: APP 5UTR inh, BaF3 parental, Ba/F3 V617F tox) | KLF5 inh confirm inactive | IEC-6 tox-2 inactive | IEC-6 tox confirm inactive

Bioassay records (PubChem BioAssay)
